Results taken from the antibiotic and cytotoxicity screens of Wong et al. (2023).
About 1,500 (3.8%) of roughly 39,000 compounds were called active. For the sample, actives were picked, then their nearest neighbours and some compounds at random.

What follows are compounds tested on HSkMC (human skeletal muscle cells) (assay: cytotoxicity call (relative viability < 0.9)). Details: 10 µM.

SMILES | cytotoxicity call
COc1ccc(S(=O)(=O)N(C)C[C@H]2OCCCC[C@@H](C)Oc3ccc(NC(=O)Nc4ccc(C(F)(F)F)cc4)cc3C(=O)N([C@H](C)CO)C[C@H]2C)cc1 | inactive
C[C@@H]1CCCCO[C@@H](CN(C)C(=O)Nc2ccc(C(F)(F)F)cc2)[C@@H](C)CN([C@H](C)CO)C(=O)c2cc(NC(=O)CCCCCC(=O)Nc3ccccc3N)ccc2O1 | inactive
C[C@H](CO)N1C[C@H](C)[C@H](CN(C)Cc2ccc(C(=O)Nc3ccccc3N)cc2)Oc2ccc(NC(=O)Nc3ccc(C(F)(F)F)cc3)cc2C1=O | active
COc1ccc2c3c([nH]c2c1)[C@H](CO)N(CC1CCCCC1)C[C@]13CN(C1)C(=O)Nc1cccc(c1)F | inactive
C[C@@H]1CN([C@@H](C)CO)C(=O)c2cc(NC(=O)c3ccccc3)ccc2O[C@@H](C)CCCCO[C@H]1CN(C)S(=O)(=O)c1cccs1 | inactive
O=C1c2ccncc2C(=O)N1CO | inactive
C[C@@H]1CN([C@H](C)CO)C(=O)Cc2cc(NC(=O)Nc3cccc4ccccc34)ccc2O[C@@H]1CN(C)S(=O)(=O)c1cccs1 | inactive
CCn1nnc2c(=S)nc[nH]c21 | inactive
C[C@@H]1CN([C@H](C)CO)C(=O)Cc2cc(NS(=O)(=O)c3cn(C)cn3)ccc2O[C@H]1CN(C)C(=O)Nc1ccc(F)cc1 | inactive
C[C@H](CO)N1C[C@H](C)[C@@H](CN(C)CC2CCOCC2)Oc2cc(C#Cc3ccccc3F)ccc2S1(=O)=O | inactive
CC[C@@H](C)n1ncn(-c2ccc(N3CCN(c4ccc(OC[C@H]5CO[C@](Cn6cncn6)(c6ccc(Cl)cc6Cl)O5)cc4)CC3)cc2)c1=O | inactive
C[C@H]1CCCCO[C@@H](CN(C)Cc2ccccc2)[C@@H](C)CN([C@@H](C)CO)C(=O)c2cc(NC(=O)Nc3cccc4ccccc34)ccc2O1 | active
Clc1ccc(C(Cn2ccnc2)OCc2c(Cl)cccc2Cl)c(Cl)c1.O=[N+]([O-])O (configuration not stated) | inactive
O=C(NCc1ccccc1)[C@@]1(CCS(=O)(=O)c2ccccc2)COC(c2ccc(OCCCO)cc2)=N1 | inactive
C[C@@H]1CCCCO[C@@H](CN(C)Cc2ccc(C(F)(F)F)cc2)[C@@H](C)CN([C@H](C)CO)C(=O)c2cc(NC(=O)Nc3ccccc3)ccc2O1 | inactive
C[C@@H]1CCCCO[C@H](CN(C)Cc2ccc3c(c2)OCO3)[C@@H](C)CN([C@@H](C)CO)C(=O)c2cc(NC(=O)Nc3ccc(C(F)(F)F)cc3)ccc2O1 | active
C[C@H](CO)N1C[C@H](C)[C@H](CN(C)C(=O)NC2CCCCC2)Oc2ccc(NS(=O)(=O)c3cn(C)cn3)cc2C1=O | inactive
Cc1cc(C(C)(C)C)c(O)c(C(C)(C)C)c1 | active
C=CC[C@@H](CC(=O)N[C@@H](CO)Cc1ccccc1)C(=O)N[C@@H](C)COC(=O)[C@@H](CC=C)CC(=O)OC(C)(C)C | inactive
C[C@H](CO)N1C[C@H](C)[C@H](CN(C)Cc2ccc(-c3ccccc3)cc2)Oc2ccc(NC(=O)c3ccncc3)cc2CC1=O | inactive
C[C@H]1CN([C@@H](C)CO)C(=O)c2cc(NC(=O)Nc3ccc(C(F)(F)F)cc3)ccc2O[C@H]1CN(C)Cc1ccc(Cl)c(Cl)c1 | active

SMILES | cytotoxicity call
COc1cc2c(cc1O)CCN[C@]21CS[C@@H]2c3c(OC(C)=O)c(C)c4c(c3[C@H](COC1=O)N1[C@@H]2[C@H]2c3c(cc(C)c(OC)c3O)C[C@@H]([C@@H]1O)N2C)OCO4 | active
C[C@@H]1CN([C@@H](C)CO)C(=O)Cc2cc(NC(=O)Nc3ccc(F)cc3)ccc2O[C@H]1CN(C)Cc1ccc(-c2ccccc2)cc1 | inactive
C[C@@H]1CN([C@H](C)CO)C(=O)Cc2cc(NC(=O)Nc3ccc(F)cc3)ccc2O[C@H]1CN(C)CC1CCCCC1 | inactive
CCN1C(=O)[C@H]2[C@H](O)CS[C@H]2C1=O | inactive
C[C@@H]1CN([C@@H](C)CO)C(=O)c2cc(NS(=O)(=O)c3ccc(F)cc3)ccc2O[C@@H](C)CCCCO[C@@H]1CN(C)S(=O)(=O)c1cn(C)cn1 | inactive
COc1ccc(CN(C)C[C@H]2OCCCC[C@H](C)Oc3ccc(NC(=O)Nc4ccc(C(F)(F)F)cc4)cc3C(=O)N([C@H](C)CO)C[C@H]2C)cc1 | active
C[C@@H]1CCCCO[C@H](CN(C)C(=O)CCC(F)(F)F)[C@@H](C)CN([C@H](C)CO)C(=O)c2cc(NC(=O)Cc3ccccc3)ccc2O1 | inactive
CN(C)[C@@H](CN)c1cccn1C | inactive
CO[C@H]1C[C@@H](O[C@@H]2/C(C)=C/C[C@@H]3C[C@@H](C[C@]4(CC[C@H](C)[C@@H](C5CCCCC5)O4)O3)OC(=O)[C@@H]3C=C(C)/C(=N/O)[C@H]4OC/C(=C\C=C\[C@@H]2C)[C@]43O)O[C@@H](C)[C@@H]1O | inactive
C[C@H](CO)N1C[C@H](C)[C@H](CN(C)CC2CCCCC2)Oc2c(NC(=O)Nc3ccc(F)cc3)cccc2C1=O | inactive
C[C@H](CO)N1C[C@H](C)[C@@H](CN(C)Cc2ccc(Cl)c(Cl)c2)Oc2ccc(NC(=O)Cc3cn(C)c4ccccc34)cc2CC1=O | inactive
C[C@@H]1CCCCO[C@H](CN(C)C(=O)Nc2ccccc2)[C@@H](C)CN([C@H](C)CO)C(=O)c2cc(NC(=O)c3ccncc3)ccc2O1 | inactive
C=CC(=O)Nc1cccc(Nc2nc(Nc3ccc(NC4CN(CCF)C4)cc3OC)ncc2C(F)(F)F)c1 | active
COC(=O)C[C@H]1C=C[C@H](N)[C@H](CO)O1 | inactive
C=CCC[C@@H](Cc1ccc(F)cc1)C(=O)O[C@@H](CNC(=O)[C@@H](CC=C)CC(=O)N[C@@H](CO)Cc1ccccc1)c1ccccc1 | active
C[C@@H]1CCCCO[C@H](CN(C)Cc2ccc3c(c2)OCO3)[C@H](C)CN([C@@H](C)CO)C(=O)c2cc(NS(=O)(=O)c3ccccc3)ccc2O1 | inactive
CCOC(=O)c1cc2c(c(-c3cccc(-c4cccc(OC)c4)c3)n1)[C@@H](CCO)N(S(=O)C(C)(C)C)C2 (some centres not stated) | inactive
C[C@H](CO)N1C[C@H](C)[C@H](CN(C)C(=O)Nc2ccc(F)cc2)Oc2ccc(NC(=O)Cn3cnnn3)cc2C1=O | inactive
COc1ccc(S(=O)(=O)Nc2ccc3c(c2)C(=O)N([C@@H](C)CO)C[C@H](C)[C@@H](CN(C)S(=O)(=O)c2cccs2)O3)cc1 | inactive
O=C1CN(S(=O)(=O)Cc2ccccc2)C[C@@H]2[C@@H](c3ccc(C#Cc4ccc(F)cc4)cc3)[C@@H](CO)N12 | active
C[C@H](CO)N1C[C@H](C)[C@@H](CN(C)S(=O)(=O)c2cn(C)cn2)Oc2ccc(NC(=O)Cn3cnnn3)cc2C1=O | inactive
